# Screens: PubChem, The Scripps Research Institute Molecular Screening Center
# MITF inh: blocks human microphthalmia-associated transcription factor; O75030; AlphaScreen MITF homodimerization, bead proximity signal; inhibition, % at 2.6 µM; 0.91% of 650,000 active; AID 1259374; in the data active = inhibition above about 50%;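 also: 0% = vehicle wells with protein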
# GPR151 ag: activates the human receptor GPR151 | Q8TDV0 | PathHunter beta-arrestin GPR151 cells, luminescence | activation, % at 11.2 µM | 1% of 650,000 active | AID 1508602; in the data active = activation above about 4.9%;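 also: 0% = median of compound wells and 100% = cells with positive control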
# FBW7 activator: activators of human E3 ligase FBW7 | AlphaScreen FBW7–phospho-cyclin E peptide binding, activator screen | 0.13% of 650,000 active | normalized activity (activation), % at 26.1 µM | Q969H0; in the data active = normalized activity above about 1.9%;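 also: purified mutant Fbw7 with reduced substrate affinity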
# Target sequence (Q969H0 whole entry, looked up): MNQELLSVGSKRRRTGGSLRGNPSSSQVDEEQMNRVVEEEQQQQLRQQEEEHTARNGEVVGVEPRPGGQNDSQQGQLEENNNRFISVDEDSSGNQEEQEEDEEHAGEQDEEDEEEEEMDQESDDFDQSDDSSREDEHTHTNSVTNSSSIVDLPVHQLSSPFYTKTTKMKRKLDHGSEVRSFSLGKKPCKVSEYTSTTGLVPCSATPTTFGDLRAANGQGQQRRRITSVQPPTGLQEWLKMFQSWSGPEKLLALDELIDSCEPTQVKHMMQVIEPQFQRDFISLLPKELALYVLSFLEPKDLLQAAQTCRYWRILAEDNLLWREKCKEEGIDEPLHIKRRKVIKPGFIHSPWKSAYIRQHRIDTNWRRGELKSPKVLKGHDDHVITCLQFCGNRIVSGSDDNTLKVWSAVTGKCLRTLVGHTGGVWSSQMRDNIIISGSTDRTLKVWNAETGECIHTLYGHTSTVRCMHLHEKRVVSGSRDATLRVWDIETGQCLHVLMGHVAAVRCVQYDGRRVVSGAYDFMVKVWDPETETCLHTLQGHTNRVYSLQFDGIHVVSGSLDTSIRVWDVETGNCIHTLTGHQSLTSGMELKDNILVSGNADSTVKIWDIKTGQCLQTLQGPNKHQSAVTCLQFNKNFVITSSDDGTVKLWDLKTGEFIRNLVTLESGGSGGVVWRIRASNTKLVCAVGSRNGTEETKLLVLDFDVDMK
# TEAD-YAP block: TEAD-YAP interaction inhibition | 1.4% of 640,000 active | inhibition, % at 9.12 µM | HEK-TIYL cells, TEAD-Gal4/YAP UAS-luciferase luminescence; in the data active = inhibition above about 32%;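 also: 0% = median of test compound wells and 100% = reference inhibitor wells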
# GPR151 confirm: confirmation of human GPR151 activators; 6,700 tested, under 10 active; GPR151 PathHunter beta-arrestin cells, luminescence, 90 min; % of EA-reagent control over plate median; AID 1508609; shares compounds with GPR151 ag; activation, % at 11.2 µM;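 active = mean percent activation across replicates above the confirmation screen cutoff of 4.91%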
# GPR119 ag: counter-screen for GPR151 activators: effect on human GPR119. shares compounds with GPR151 ag. activation, % at 11.2 µM. 0.3% of 6,700 active. GPR119 PathHunter beta-arrestin cells, luminescence, 90 min; 0 = compound-well median, 100 = enzyme-acceptor control;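 active = mean percent activation in the counterscreen above 29.09%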;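 also: counterscreen on off-target GPR119 to flag nonselective hits from the GPR151 activator screen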
# The depositor's hits bear a star; nt = no result given; ! = not confirmed by another sample. Compounds with a hit are over-represented: about 3.5% of the library has one in this group of screens.
SMILES,MITF inh,GPR151 ag,FBW7 activator,TEAD-YAP block,GPR151 confirm,GPR119 ag
COc1cc(/C=C2/C(=N)N3OC(C)=CC3=NC2=O)ccc1OCc1ccc(F)cc1,3,-2,0,-36,nt,nt
COc1ccccc1NC(=O)C1=C(C)Nc2sc(C(=O)c3ccccc3)c(N)c2C1c1ccccc1OC (stereo not drawn),-1,3,0,6,nt,nt
O=C(Nc1nnc(COc2ccccc2)o1)c1cc(Br)ccc1Cl,12,4.9*,0,3,-2,-15
CCc1cc2[nH]c(C(=O)OC)cc2s1,2,5.0*,0,-37,0,10
NC(=O)C1CCN(C(=O)C(=O)c2cn(CC(=O)N3CCCCCC3)c3ccccc23)CC1,-18,6.2*,0,0,-1,-2
O=C(Cc1cn(-c2ccc(Nc3ccccc3)nn2)c2ccccc12)NCc1cccnc1,3,1,0,-19,nt,nt
NC(C(=O)Nc1ccc(-c2ccnc3[nH]ccc23)cc1)c1ccc(Cl)cc1 (stereo not drawn),11,0,0,8,nt,nt
CS(=O)(=O)c1ccc(N2CCN(S(=O)(=O)c3cccs3)CC2)c(F)c1,7,2,0,-7,nt,nt
CCOc1ccc(-c2[nH]nc3c2C(c2ccccc2F)C(C#N)=C(N)O3)c(OCC)c1 (stereo not drawn),10,7.1*,0,1,-1,6
CC(=O)c1ccc(OC(C)C)c(CSC(=N)N)c1,13,6.5*,1,6,0,2
C[C@H](CCC(=O)O)[C@H]1CC[C@H]2[C@@H]3[C@@H](O)C[C@@H]4C[C@H](O)CCC4(C)[C@H]3CCC12C (stereo partly drawn),-12,4,0,nt,nt,nt
N=C1/C(=C/c2ccc(OCCOc3ccccc3Cl)cc2)C(=O)N=C2SC=C(c3ccccc3)N12,-10,-2,0,-15,nt,nt
O=C1NC(=O)C(=Cc2cc(Br)ccc2OCc2ccccc2F)C(=O)N1,2,14*,0,-10,-1,9
CN1CCC(N(C)Cc2cc([N+](=O)[O-])ccc2O)CC1,10,6.0*,0,2,0,1
Cc1ccc(S(=O)(=O)c2nc(NCCN(C)C)sc2Cl)cc1,0,5.2*,0,2,1,3
CCOC(=O)CNC(=O)N(Cc1ccccc1)Cc1ccccc1,-8,5.3*,0,-7,0,-7
CCc1cc2c(cc3c(=O)n(CC(=O)NCc4ccccc4Br)ncn32)s1,-8,6.4*,0,6,3,11
COc1ccc(N(CC(=O)NCCc2ccc(OC)c(OC)c2)S(=O)(=O)c2ccc(C)cc2)cc1,-1,0,0,20,nt,nt
N#Cc1ccc(Nc2ncc(Cl)c(Nc3ccccc3C(N)=O)n2)cc1,14,0,0,26,nt,nt
Cc1cccc(-n2nnnc2C(c2ccccc2)N2CCOCC2)c1 (stereo not drawn),6,8.5*,0,12,1,11
CC(=O)NCCn1c(SCC(=O)Nc2ccc(C)c(Cl)c2)nc2ccccc2c1=O,13,0,2,13,nt,nt
O=C(ON1C(=O)CCC1=O)c1ccc(Br)o1,10,-1,0,-1,nt,nt
O=C(CSc1ccc(C(=O)Nc2ccc(Cl)cc2F)cc1[N+](=O)[O-])NCCC1=CCCCC1,16,-2,0,-4,nt,nt
O=C(CCn1c(=O)oc2ccccc21)N1CCc2c(nc(N3CCCC3)[nH]c2=O)C1,10,5.1*,0,6,0,4
Nc1nnnn1/N=C\C=C\c1ccccc1,10,9.2*,0,-17,-1,-6
SMILES,MITF inh,GPR151 ag,FBW7 activator,TEAD-YAP block,GPR151 confirm,GPR119 ag
CCc1ccccc1N(CC(=O)Nc1ccc(F)c(F)c1)S(C)(=O)=O,1,6.7*,0,-11,0,-9
O=C(/C=C/c1ccco1)NCCCNC(=O)/C=C/c1ccco1,27,0,0,-6,nt,nt
CCC(C)NC(=O)CCNS(=O)(=O)c1ccc2nc(-c3ccccc3)[nH]c2c1 (stereo not drawn),6,7.0*,0,-1,1,-1
C1CCC(n2nnnc2CN2CCOCC2)C1,9,1,0,0,nt,nt
Cc1n[nH]c(C)c1NC(=O)CN1CCCCC1,7,1,0,-3,nt,nt
Cc1ccccc1NC(=S)NCc1cccnc1,5,8.3*,0,10,1,2
Cc1cc(C)nc(Sc2cccc(N)c2)n1,10,0,0,-14,nt,nt
Cc1ccc(-c2nnc(Nc3ccc(Br)cc3)c3ccccc23)cc1S(=O)(=O)N1CCOCC1,-10,5.0*,0,3,0,2
O=C(NC(=S)Nc1ccc(-c2nc3ccccc3o2)c(O)c1)c1ccccc1,-1,1,0,-5,nt,nt
CC(=O)c1cc(F)c(N2CCN(C(=O)c3cc(F)c(F)cc3[N+](=O)[O-])CC2)cc1C,3,5.3*,0,4,0,4
Cc1ccc(NC(=O)C2(S(=O)(=O)c3ccc(Cl)cc3)CC2)cc1F,12,1,0,7,nt,nt
Oc1ccccc1/C=N/N1CCN(Cc2ccc(Cl)cc2)CC1,0,4,0,2,nt,nt
COc1ccc(C2CCN(CC(=O)N3CCOCC3)CC2)cc1,6,1,0,-5,nt,nt
CN1CCC(N2CCC(Oc3cccc(C(=O)NC4CCCCCC4)c3)CC2)CC1,8,2,0,10,nt,nt
COc1ccc(CN2CCN(C(=O)c3ccccc3F)CC2)cc1OCc1ccccc1,43,2,0,4,nt,nt
CCn1c(C(=O)NCc2ccccn2)cc2sc(Cl)cc21,16,0,0,1,nt,nt
COC(=O)c1c(C)oc2ccc(NS(=O)(=O)c3ccc(Cl)cc3)cc12,-5,0,0,16,nt,nt
CC(=O)C(Sc1nnc(Nc2ccc(C(C)C)cc2)s1)C(C)=O,9,6.0*,0,-33,0,-4
Cc1nc(N2CCCCC2)c2c(C)c(C(=O)N3CCN(c4ccccc4)CC3)sc2n1,3,5.3*,0,12,0,-1
COC1C(OC(N)=O)C(O)C(Oc2ccc3c(O)c(NC(=O)c4ccc(O)c(CC=C(C)C)c4)c(=O)oc3c2C)OC1(C)C (stereo not drawn),-2,6.6*!,0,1,0,-1
COc1cccc(CN2C(=O)C3C(C(=O)Nc4cccc(C)c4)C4C=CC3(O4)C2C(=O)NC2CCCCC2C)c1 (stereo not drawn),-4,5.5*,0,3,0,9
Cc1cc(OCCOCCN2CCCC2)ccc1C(C)C,25,4,0,2,nt,nt
COc1cccc(OC)c1NC(=O)CC(Cc1ccc(Cl)cc1)C(=O)O (stereo not drawn),10,5.0*,0,-6,0,-5
C/C(=C/c1ccccc1)C(=O)Nc1ccc(S(N)(=O)=O)cc1,-3,5.0*,0,-44,0,-8
